Shown is part of a subset that was picked to be rich in hits.
KDM4E inh = qHTS Assay for Inhibitors of Human Jumonji Domain Containing 2E (JMJD2E). Lysine-specific demethylase 4E (Homo sapiens), B2RXH2. JMJD2E catalytic domain, FDH-coupled NADH fluorescence (FDH is formaldehyde dehydrogenase). Potency, µM (top dose mostly 57.1 µM), without a hit: at the highest dose activity change, negative = inhibition, most hits filed as inhibitors. 230,000 tested, 1.6% active; active = well fitted inhibition curve with a large enough effect, not every such curve was filed as active; inconclusive = small, poorly fitted or top-dose-only effect, or another doubt; inactive = no such curve, though single readings can be large or run the other way;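 also: 0% = wells with enzyme and -100% = buffer wells without enzyme; nearly all actives have a fitted effect of over 50% in size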
RECQ1 helicase = qHTS Assay for Inhibitors of RecQ-Like Dna Helicase 1 (RECQ1); ATP-dependent DNA helicase Q1 (Homo sapiens), P46063; RECQ1 DNA unwinding, red fluorescence kinetic read; Potency, µM (top dose mostly 57.3 µM), without a hit: top-dose activity, negative = inhibition, usual class: inhibitors; 240,000 tested, 0.54% active; AID 2549, 2010;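 also: plate controls were vehicle for no effect and no enzyme for full effect; nearly all actives have a fitted effect of over 30% in size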
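50 nM RECQ1T1 preincubated 15 min with compound in Tris pH 8.0 buffer with MgCl2, DTT, Tween-20 and 2.5 ug/ml poly(dI-dC); started with 200 nM TAMRA/BHQ-2 forked duplex and 2 mM ATP. Unwinding read as fluorescence (525/598 nm), two reads 2 h apart.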
BLM inh = qHTS Assay for Inhibitors of Bloom's syndrome helicase (BLM) | recombinant BLM DNA unwinding, fluorescence dequenching | Potency, µM (doses to about 56.1 µM), without a hit: top-dose activity change, negative = inhibition, usual class: inhibitors | 350,000 tested, 0.2% active;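 also: plate controls were vehicle for no effect and no enzyme for full effect; nearly all actives have a fitted effect of over 35% in size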
GoLoco inh red = qHTS Assay for Inhibitors of RGS12 GoLoco Motif Activity (Red Fluorophore); AID 880, 2007; 230,000 tested, 0.44% active; Potency, µM (titrated, usually from 61.6 µM), inactives show top-dose activity, negative = inhibition, most hits filed as inhibitors; Gai1:RGS12 GoLoco peptide FP, rhodamine, 10 min; Guanine nucleotide-binding protein G(i) subunit alpha-1 (Homo sapiens), P63096; active = well fitted inhibition curve with a large enough effect, not every such curve was filed as active; inactive = no such curve, though single readings can be large or run the other way; also: nearly all actives have a fitted effect of over 30% in size
L3MBTL1 block = qHTS Assay for the Inhibitors of L3MBTL1 | Lethal(3)malignant brain tumor-like protein 1 (Homo sapiens), Q9Y468 | AlphaScreen L3MBTL1–H3K9me1 peptide binding | Potency, µM (highest dose often 57.1 µM), for inactives: at the top dose activity, negative = inhibition, hits mostly inhibitors | 230,000 tested, 0.66% active | AID 485360, 2010; also: nearly all actives have a fitted effect of over 60% in size
Target sequence (Q9Y468 whole entry, looked up): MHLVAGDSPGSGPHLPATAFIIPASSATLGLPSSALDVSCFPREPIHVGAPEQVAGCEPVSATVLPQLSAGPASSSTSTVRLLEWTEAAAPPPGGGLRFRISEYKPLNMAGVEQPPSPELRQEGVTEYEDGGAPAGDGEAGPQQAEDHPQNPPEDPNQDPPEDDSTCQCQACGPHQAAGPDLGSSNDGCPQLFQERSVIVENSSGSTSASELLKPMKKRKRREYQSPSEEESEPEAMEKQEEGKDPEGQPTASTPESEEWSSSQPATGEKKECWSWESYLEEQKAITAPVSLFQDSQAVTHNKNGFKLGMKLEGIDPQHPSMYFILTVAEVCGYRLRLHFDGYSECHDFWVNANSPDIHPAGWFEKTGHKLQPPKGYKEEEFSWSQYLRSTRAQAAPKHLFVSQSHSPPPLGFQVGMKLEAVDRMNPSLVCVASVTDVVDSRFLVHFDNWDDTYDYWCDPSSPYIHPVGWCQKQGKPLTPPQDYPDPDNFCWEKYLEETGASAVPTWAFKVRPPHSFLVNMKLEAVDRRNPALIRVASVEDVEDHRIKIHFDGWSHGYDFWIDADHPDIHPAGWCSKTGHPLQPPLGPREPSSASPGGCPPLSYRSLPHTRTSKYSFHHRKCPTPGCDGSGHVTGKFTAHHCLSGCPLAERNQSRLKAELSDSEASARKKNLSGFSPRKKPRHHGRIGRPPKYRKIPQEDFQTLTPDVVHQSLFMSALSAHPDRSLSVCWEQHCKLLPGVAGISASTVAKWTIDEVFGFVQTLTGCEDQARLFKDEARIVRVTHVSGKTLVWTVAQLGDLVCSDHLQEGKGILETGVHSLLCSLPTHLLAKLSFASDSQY
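AlphaScreen assay: L3MBTL1 (50 nM final) was preincubated 30 min at room temperature with biotinylated H3(1-15)K9me1 peptide (75 nM final), then 30 min with library compounds; streptavidin donor and nickel chelate acceptor beads (10 ug/mL final) added, 30 min dark.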
APE1 inh-1 = qHTS Assay for Inhibitors of the Human Apurinic/apyrimidinic Endonuclease 1 (APE1) | DNA repair nuclease/redox regulator APEX1 (Homo sapiens), P27695 | recombinant APE1, TAMRA/BHQ-2 abasic DNA cleavage fluorescence | Potency, µM (highest dose often 65.8 µM), inactives show at the highest dose activity change, negative = inhibition, most hits filed as inhibitors | 350,000 tested, 0.35% active | AID 2517, 2012;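 also: plate controls were vehicle for no effect and reference inhibitor for full effect; nearly all actives have a fitted effect of over 55% in size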
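Measures dequenching upon AP-site incision of a 5'-TAMRA/3'-BHQ-2 THF-containing duplex, 50 nM; human APE1 0.75 nM after 15 min room-temperature exposure to compound; kinetic three-point read at one-minute spacing.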
DNA dye displace = Counterscreen for APE1 Inhibitors: Fluorescent Dye Displacement Assay; 480 tested, 7% active; Potency, µM (doses to about 28.5 µM), without a hit: top-dose activity change, negative = inhibition, hits mostly inhibitors; shares compounds with APE1 inh-1; DNA fluorescent dye displacement counterscreen, fluorescence;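 also: loss of thiazole orange fluorescence as the dye is displaced from duplex DNA; 0% = ThO with dsDNA and no compound and -100% = ThO without dsDNA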
EndoIV counter = Counterscreen for APE1 Inhibitors: qHTS Assay for Inhibitors of Endonuclease IV. shares compounds with APE1 inh-1. Potency, µM (titrated, usually from 27.1 µM), for inactives: at the top dose activity change, negative = inhibition, usual class: inhibitors. E. coli Endo IV, fluorogenic AP-site DNA cleavage. 560 tested, 4% active;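 also: plate controls were uninhibited enzyme wells for no effect and no enzyme buffer wells for full effect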
APE1 inh-2 = Confirmation qHTS Assay for Inhibitors of the Human Apurinic/apyrimidinic Endonuclease 1 (APE1). shares compounds with APE1 inh-1. purified APE1, fluorogenic abasic-site DNA cleavage. Potency, µM (doses to about 57.1 µM), for inactives: at the top dose activity change, negative = inhibition, most hits filed as inhibitors. 750 tested, 44% active; also: nearly all actives have a fitted effect of over 30% in size
APE1 FP inh = qHTS FP-Based Assay for Inhibitors of the Human Apurinic/apyrimidinic Endonuclease 1 (APE1) | shares compounds with APE1 inh-1 | 480 tested, 7% active | Potency, µM (series often up to 28.5 µM), inactives show top-dose activity, negative = inhibition, hits mostly inhibitors | APE1 binding to TAMRA-labelled double-stranded DNA, fluorescence polarization displacement
Active calls of the source: *; i = inactive; ? = inconclusive; . = no result given; ! = not active in a repeat; [ ] = dose if it differs, or a comment. Unless noted, calls follow the shape of the dose curve; as a rule, active = well fitted curve in the direction sought with a large enough effect; inconclusive = small, poorly fitted or top-dose-only effect, or another doubt; inactive = no such curve, though single readings can be large; an effect the other way counts as inactive or inconclusive. Unless noted, % is scaled to controls: 0 for no effect and ±100 for the full control effect; potency is read from the fitted curve at half-maximal effect.

SMILES	KDM4E inh	RECQ1 helicase	BLM inh	GoLoco inh red	L3MBTL1 block	APE1 inh-1	EndoIV counter	APE1 inh-2	others
CCOC(=O)c1cc2c(=O)n3ccccc3nc2n(Cc2ccco2)c1=NC(=O)c1ccccc1OC	?	-21%	-24%	10%	6%	?	.	-35%
NC(N)=NCC1COC2(CCCCC2)O1 (stereo not drawn)	.	.	.	.	.	5%[21 µM]	.	.
CC1(C)CC(=O)C=C(NCc2ccccc2)C1	1%	i	0%	-4%	1%	?	1%	?	DNA dye displace=-2%;APE1 FP inh=13%
Cc1ccc(CNC(=O)CCNC(=O)c2ccco2)cc1	11%	6%	0%	0%	1%	?	0%	?	DNA dye displace=-2%;APE1 FP inh=-7%
CC(=O)NN1C(=O)/C(=C/c2ccc(Br)o2)SC1=S	?	?	-10%	43%	.	32µM*	4%	?	DNA dye displace=-8%;APE1 FP inh=19%
CC(=O)NNC(=O)N1Cc2ccccc2Oc2ccc(Cl)cc21	0%	-7%	-1%	4%	.	2%	-9%[57.1 µM]	-38%
COc1cc2c(cc1OC)C1=NC(=O)CN1C(SCc1ccc(C)cc1)=N2	?	-17%	3%	20%	0%	-5%	.	.
N#Cc1cc2nc(O)c(O)nc2cc1[N+](=O)[O-]	2%	2%	1%	0%	-8%	?	-10%[57.1 µM]	-82%
Cc1c(Cl)cccc1Nc1ncccc1C(=O)O	.	.	0%	.	.	-11%	.	.
Cc1ccccc1-n1c(SC/C(O)=C(\C#N)c2nc3ccccc3[nH]2)nnc1-c1ccncc1	?	i	-8%	70%	-2%	-2%	.	.
Oc1cc(O)c2c(c1)O[C@H](c1ccc(O)c(O)c1)[C@H](O)C2	11µM*!	-18%[25.9 µM]	-3%	-2%[21.6 µM]	-26%	-9%	137%	-6%[24.4 µM]	DNA dye displace=2%;APE1 FP inh=?
CC(=O)Oc1ccc2c(=O)c(/C=N/c3cc(=O)[nH]c(=S)[nH]3)coc2c1	-28%	0%	0%	-5%	-13%	6%	.	-39%
O=C1/C(=C/C=C/c2ccco2)SC(=S)N1NS(=O)(=O)c1ccccc1	16µM*	3.5µM*	?	42%	.	2.5µM*	116%	3.5µM*	DNA dye displace=-3%;APE1 FP inh=?
Cc1ccc(C2(O)C(=O)c3ccccc3C2=O)c(O)c1C	-14%	?	-3%	-2%	5%	3%	.	?
Cc1c(Cl)cccc1NC(=O)Cn1cc(C(=O)C2CCCCC2)c2ccccc21	.	.	-3%	.	.	.	.	.
O=c1c(-c2cc(O)c(O)c(O)c2)coc2cc(O)c(O)c(O)c12	2.8µM*	1.3µM*	11µM*	-14%	.	0.32µM*	7%[57.1 µM]	0.4µM*
CCOC(=O)c1ccc(CN(Cc2ccc(Br)cc2)S(=O)(=O)c2cccc(Cl)c2C)cc1	.	.	-5%	.	.	.	.	.
Cc1ccc(S(=O)(=O)/N=C2\C=C(Nc3ccc(O)cc3)C(=O)c3ccccc32)cc1	.	.	.	.	?	-28%	.	.
Oc1ccc2oc3c(c2c1)CCCC3	1%	-5%	-3%	11%	0%	-4%	.	.
CCOc1ccc(CNC(=O)c2cc3c(=O)n(C)c4ccccc4c3s2)cc1	.	.	-3%	.	.	.	.	.
COc1ccc(-c2coc3cc(O)ccc3c2=O)cc1O	?	-31%	-5%	-3%	-16%	?	6%	-10%[24.4 µM]	DNA dye displace=-7%;APE1 FP inh=-6%
O=c1ccc2c(OCCCCc3ccccc3)c3ccoc3cc2o1	?	-2%	.	17%	.	-4%	-12%[57.1 µM]	-30%
CCn1cc(CCC(=O)O)c(C)n1	-3%	-12%	4%	-6%	29%	1%	.	.
COC(=O)CSc1nnc2n(-c3ccccc3)c(=O)c3c4c(sc3n12)COC(C(C)C)C4 (stereo not drawn)	.	.	-5%	.	.	.	.	.
O=C(N/N=C1/C[C@@H](O)[C@@H](O)[C@@H]2[C@@H]3C(=O)N(C[C@@H]4CCCO4)C(=O)[C@H]3CC[C@@H]12)OCc1ccccc1	.	4%[11.5 µM]	1%[12.4 µM]	.	.	27%[12.4 µM]	.	.
SMILES	KDM4E inh	RECQ1 helicase	BLM inh	GoLoco inh red	L3MBTL1 block	APE1 inh-1	EndoIV counter	APE1 inh-2	others
O=C(O)C1CC=CCC1C(=O)Nc1ccccc1 (stereo not drawn)	0%	-5%	-1%	1%	.	-17%	.	-23%
Cc1ccc2c(c1C)NC(=O)CC2c1ccc(Cl)cc1Cl (stereo not drawn)	.	.	-12%	.	.	.	.	.
COC(=O)c1ccccc1NC(=O)COC(=O)/C=C/c1ccco1	5%	-15%	-12%	-5%	-19%	?	-1%	?	DNA dye displace=2%;APE1 FP inh=-14%
CC(=O)C1CCC2C3CC(C)C4=CC(=O)CC[C@@]4(C)C3C(O)C[C@@]12C (stereo partly drawn)	6%	i	-10%	7%	.	-3%	.	.
Cc1cccc(OCC(=O)Nc2ccc3oc(-c4ccccc4F)nc3c2)c1	.	.	-4%	.	.	.	.	.
O=C(CSc1nc2ccccc2[nH]1)NC1CCCC1	-3%	-26%	-15%	6%	?	?	.	40µM*
Cc1ccc(-c2nnn3c2nc(N2CCC(C)CC2)c2ccccc23)cc1	.	.	-9%	.	.	.	.	.

Screening results as filed in PubChem BioAssay.
